Where “and” joins values, the source holds several entries; their conditions need not be identical. Equal entries are not always repeated. Records with an inconclusive call do not appear. Calls of active or inactive are those of the source. Unless noted, calls come from the whole dose curve; as a rule, active = well fitted curve in the direction sought with a large enough effect; inconclusive = small, poorly fitted or top-dose-only effect, or another doubt; inactive = no such curve, though single readings can be large; an effect the other way counts as inactive or inconclusive.

Assay [1] can be described thus: Primary qHTS for small molecule stabilizers of the endoplasmic reticulum resident proteome: Secreted ER Calcium Modulated Protein (SERCaMP) assay (AID 1508630). Note: % is set by controls: 0 for no effect and ±100 for the full control effect. The gist of the method:
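GLuc-SERCaMP-expressing SH-SY5Y cells, pretreated 16 h with compound, are challenged with thapsigargin to empty ER calcium stores; after 4 h, coelenterazine is added directly to the medium and luminescence is imaged.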
(In general: Quantitative high-throughput screening tests each substance at several concentrations.)

A short description of assay [2]: A High-Content qHTS Against Drug Library for the Identification of Small Molecules that Inhibit DYT1 Early Onset Primary Dystonia-Associated Cell Pathology (AID 1645839; calls by dose curve; note: potency is the fitted concentration of half-maximal effect). Put shortly:
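Readout: %pathology, the punctate EGFP-TorsinA distribution from imaging, as the primary channel and cell count as the toxicity counterscreen. HEK293 Flp-In cells expressing delE TorsinA were induced with tetracycline and treated with compound for 48 h.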

Assay [3] addresses Cytochrome P450 2C9 (Homo sapiens) (UniProt P11712). The assay is described as follows: Cytochrome P450 family 2 subfamily C member 9 (CYP2C9) small molecule antagonists: luciferase biochemical (cell-free) qHTS assay (AID 1645842; active = well fitted curve in the direction sought with a large enough effect in the repeat runs; an effect the other way counts as inactive or inconclusive; note: nearly all actives have a fitted effect of over 55% in size; note: potency is the fitted concentration of half-maximal effect; for activity change, negative = inhibition: % is set by controls: 0 for no effect and ±100 for the full control effect). The gist of the method: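 Luminescence, after 20 min with luciferin detection reagent, reflected CYP2C9 turnover during a 1 h NADPH-driven reaction at 37C. Enzyme-substrate mix contained 0.4% bovine serum albumin and was preincubated with compound 10 min at room temperature.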

In assay [4] the target is Papain (Carica papaya) (UniProt P00784). Kind of assay: Primary qHTS assay for inhibitors of the protease papain (AID 1645873). For activity change, negative = inhibition: % is set by controls: 0 for no effect and ±100 for the full control effect.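 Note: papain turnover of Z-FR-AMC read as the AMC fluorescence gain over 10 min.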 Note: potency is the fitted concentration of half-maximal effect.
The nature of assay [5]: Primary qHTS for inhibitors of nuclear receptor binding SET domain protein 2 (NSD2) in an isogenic RCH-ACV NSD2 p.E1099K mutant (9B) (AID 1645876). Note: nearly all actives have a fitted effect of over 70% in size. Note: potency is the fitted concentration of half-maximal effect.
Assay [6] can be described thus: Primary qHTS for inhibitors of nuclear receptor binding SET domain protein 2 (NSD2) in an RCH-ACV wild type WT cells (2C) (AID 1645877). Note: nearly all actives have a fitted effect of over 70% in size. Note: potency is the fitted concentration of half-maximal effect.
For assay [7], the target named is Cytochrome P450 2D6 (Homo sapiens) (UniProt P10635). The assay is described as follows: Cytochrome P450 family 2 subfamily D member 6 (CYP2D6) small molecule antagonists: luciferase biochemical (cell-free) qHTS assay (AID 1645840; active = well fitted curve in the direction sought with a large enough effect in the repeat runs; an effect the other way counts as inactive or inconclusive; note: nearly all actives have a fitted effect of over 55% in size; note: potency is the fitted concentration of half-maximal effect; for activity change, negative = inhibition: % is set by controls: 0 for no effect and ±100 for the full control effect). Put shortly: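 P450-Glo luminescent screen: recombinant CYP2D6 enzyme–proluciferin substrate mix preincubated with compound 10 min at room temperature, then NADPH regeneration added for 1 h at room temperature. Detection reagent added for 20 min; luciferin light read as relative luminescence units.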

Assay [8] deals with Rap guanine nucleotide exchange factor 3 (Homo sapiens) (UniProt O95398). Kind of assay: Confirmatory qHTS for agonist of cAMP-regulated guanine nucleotide exchange factor 3 (EPAC1) (AID 1645881).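 Note: EPAC1 catalysed release of BODIPY-GDP from Rap1B seen as fluorescence loss; 100% = effect of cAMP agonist control; nearly all actives have a fitted effect of over 75% in size.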
Assay [9] concerns the target Rap guanine nucleotide exchange factor 4 (Homo sapiens) (UniProt Q8WZA2). The assay is described as follows: Confirmatory qHTS for agonist of cAMP-regulated guanine nucleotide exchange factor 4 (EPAC2) (AID 1645884).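 Note: nucleotide exchange releases bodipy-GDP from Rap1 and this lowers its fluorescence; % is set by controls: 0 for no effect and ±100 for the full control effect; nearly all actives have a fitted effect of over 65% in size.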
The target is the same in assay [10]. The assay is described as follows: Confirmatory qHTS for antagonist of cAMP-regulated guanine nucleotide exchange factor 4 (EPAC2) (AID 1645885). Note: potency is the fitted concentration of half-maximal effect; nearly all actives have a fitted effect of over 25% in size.
For assay [11], the target named is Catechol O-methyltransferase (Homo sapiens) (UniProt P21964). Kind of assay: Confirmatory Screen for Target Class Profiling of Small Molecule Inhibitors of Methyltransferases (AID 1745852; calls by dose curve; note: potency is the fitted concentration of half-maximal effect). The following applies: MTase-Glo luminescence, SAH detection, recombinant enzyme; measured here: COMT max response; stronger effect = lower value.
The target in assay [12] is Guanidinoacetate N-methyltransferase (Homo sapiens) (UniProt Q14353). Described as above. The following applies: MTase-Glo luminescence, SAH detection, recombinant enzyme; activity change, negative = inhibition: at 57.3 µM (top of the series).
Assay [13] addresses Nicotinamide N-methyltransferase (Homo sapiens) (UniProt P40261). The description is as above. The following applies: MTase-Glo luminescence, SAH detection, recombinant enzyme; measured here: NNMT max response; stronger effect = lower value.

Chain of Cytochrome P450 2C9 (Homo sapiens) (P11712 whole entry, looked up): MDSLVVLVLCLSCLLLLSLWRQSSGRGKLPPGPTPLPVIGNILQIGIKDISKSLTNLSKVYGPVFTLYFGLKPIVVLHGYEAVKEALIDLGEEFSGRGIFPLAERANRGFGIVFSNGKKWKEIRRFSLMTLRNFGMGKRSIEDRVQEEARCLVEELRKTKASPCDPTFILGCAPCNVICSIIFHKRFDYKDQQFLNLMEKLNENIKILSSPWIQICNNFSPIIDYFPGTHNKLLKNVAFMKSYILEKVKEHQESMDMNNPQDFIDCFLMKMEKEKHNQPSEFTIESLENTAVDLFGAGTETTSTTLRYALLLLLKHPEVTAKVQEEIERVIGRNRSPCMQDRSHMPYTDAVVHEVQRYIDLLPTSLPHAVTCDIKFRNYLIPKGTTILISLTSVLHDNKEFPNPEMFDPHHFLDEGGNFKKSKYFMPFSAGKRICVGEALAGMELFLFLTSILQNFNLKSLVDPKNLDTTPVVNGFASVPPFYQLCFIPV
Chain of Rap guanine nucleotide exchange factor 4 (Homo sapiens) (Q8WZA2 whole entry, looked up): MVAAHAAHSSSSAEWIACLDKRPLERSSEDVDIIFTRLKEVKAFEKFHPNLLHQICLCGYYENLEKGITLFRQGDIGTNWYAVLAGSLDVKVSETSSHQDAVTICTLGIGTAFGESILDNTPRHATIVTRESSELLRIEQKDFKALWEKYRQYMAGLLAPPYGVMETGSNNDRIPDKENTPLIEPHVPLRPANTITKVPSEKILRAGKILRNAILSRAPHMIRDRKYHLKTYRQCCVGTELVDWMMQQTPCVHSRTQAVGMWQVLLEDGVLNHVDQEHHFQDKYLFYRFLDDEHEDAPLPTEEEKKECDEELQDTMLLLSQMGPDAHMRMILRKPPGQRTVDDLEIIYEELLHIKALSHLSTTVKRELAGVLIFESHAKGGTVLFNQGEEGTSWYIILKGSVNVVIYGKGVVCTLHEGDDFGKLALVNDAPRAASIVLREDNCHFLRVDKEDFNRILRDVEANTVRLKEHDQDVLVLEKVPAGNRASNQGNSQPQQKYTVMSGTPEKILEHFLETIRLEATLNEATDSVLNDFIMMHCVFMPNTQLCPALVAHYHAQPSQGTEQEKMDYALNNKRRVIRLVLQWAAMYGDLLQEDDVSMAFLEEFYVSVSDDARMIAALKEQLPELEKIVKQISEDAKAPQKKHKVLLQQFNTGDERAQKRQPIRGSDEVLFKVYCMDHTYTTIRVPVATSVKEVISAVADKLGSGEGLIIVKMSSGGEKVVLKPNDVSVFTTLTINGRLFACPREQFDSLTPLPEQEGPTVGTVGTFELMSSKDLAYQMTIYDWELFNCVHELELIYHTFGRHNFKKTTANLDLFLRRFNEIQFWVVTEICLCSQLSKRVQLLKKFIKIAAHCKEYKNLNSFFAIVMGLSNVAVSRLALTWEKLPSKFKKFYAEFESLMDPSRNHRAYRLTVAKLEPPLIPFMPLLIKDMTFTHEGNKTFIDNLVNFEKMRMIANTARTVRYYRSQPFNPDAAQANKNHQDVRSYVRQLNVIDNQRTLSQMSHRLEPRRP
Chain of Papain (Carica papaya) (P00784 whole entry, looked up, the tested form may be a part): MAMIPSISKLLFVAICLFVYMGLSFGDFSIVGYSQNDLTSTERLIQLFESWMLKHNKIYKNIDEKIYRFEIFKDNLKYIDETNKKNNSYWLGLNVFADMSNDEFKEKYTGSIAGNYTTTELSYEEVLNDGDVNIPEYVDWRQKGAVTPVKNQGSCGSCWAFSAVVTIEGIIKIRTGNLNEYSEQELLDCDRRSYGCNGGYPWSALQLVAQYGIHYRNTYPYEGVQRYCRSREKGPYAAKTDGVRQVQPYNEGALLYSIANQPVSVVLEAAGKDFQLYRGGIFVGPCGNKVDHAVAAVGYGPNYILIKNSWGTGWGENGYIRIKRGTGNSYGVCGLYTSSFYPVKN
Chain of Cytochrome P450 2D6 (Homo sapiens) (P10635 whole entry, looked up): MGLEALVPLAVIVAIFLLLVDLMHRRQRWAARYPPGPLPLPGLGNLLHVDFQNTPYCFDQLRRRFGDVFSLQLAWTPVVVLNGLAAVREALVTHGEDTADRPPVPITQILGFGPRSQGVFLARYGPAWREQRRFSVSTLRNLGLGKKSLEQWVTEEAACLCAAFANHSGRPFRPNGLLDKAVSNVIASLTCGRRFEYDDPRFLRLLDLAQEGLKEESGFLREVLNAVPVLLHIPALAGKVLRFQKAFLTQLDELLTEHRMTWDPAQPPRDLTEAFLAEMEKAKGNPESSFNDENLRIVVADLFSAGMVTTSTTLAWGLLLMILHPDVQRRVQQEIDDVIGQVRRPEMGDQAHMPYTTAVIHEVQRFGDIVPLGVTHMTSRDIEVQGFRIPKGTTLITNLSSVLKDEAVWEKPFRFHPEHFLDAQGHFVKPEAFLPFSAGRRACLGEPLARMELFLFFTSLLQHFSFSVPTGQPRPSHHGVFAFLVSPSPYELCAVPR
Chain of Nicotinamide N-methyltransferase (Homo sapiens) (P40261 whole entry, looked up): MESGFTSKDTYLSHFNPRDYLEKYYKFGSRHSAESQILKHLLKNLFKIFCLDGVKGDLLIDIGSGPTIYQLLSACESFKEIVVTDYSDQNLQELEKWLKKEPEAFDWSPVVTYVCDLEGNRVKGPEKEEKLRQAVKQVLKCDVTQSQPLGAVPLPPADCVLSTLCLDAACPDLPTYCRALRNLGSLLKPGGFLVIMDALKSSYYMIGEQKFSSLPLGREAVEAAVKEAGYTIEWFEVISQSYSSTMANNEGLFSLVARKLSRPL
Chain of Catechol O-methyltransferase (Homo sapiens) (P21964 whole entry, looked up): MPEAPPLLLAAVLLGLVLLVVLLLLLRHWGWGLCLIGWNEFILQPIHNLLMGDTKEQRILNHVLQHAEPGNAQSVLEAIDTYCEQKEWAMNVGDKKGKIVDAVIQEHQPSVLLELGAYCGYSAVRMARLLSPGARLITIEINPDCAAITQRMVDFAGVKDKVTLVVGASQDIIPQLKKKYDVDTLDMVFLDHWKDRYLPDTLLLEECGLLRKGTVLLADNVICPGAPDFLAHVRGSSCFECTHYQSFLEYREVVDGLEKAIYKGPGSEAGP
Chain of Rap guanine nucleotide exchange factor 3 (Homo sapiens) (O95398 whole entry, looked up): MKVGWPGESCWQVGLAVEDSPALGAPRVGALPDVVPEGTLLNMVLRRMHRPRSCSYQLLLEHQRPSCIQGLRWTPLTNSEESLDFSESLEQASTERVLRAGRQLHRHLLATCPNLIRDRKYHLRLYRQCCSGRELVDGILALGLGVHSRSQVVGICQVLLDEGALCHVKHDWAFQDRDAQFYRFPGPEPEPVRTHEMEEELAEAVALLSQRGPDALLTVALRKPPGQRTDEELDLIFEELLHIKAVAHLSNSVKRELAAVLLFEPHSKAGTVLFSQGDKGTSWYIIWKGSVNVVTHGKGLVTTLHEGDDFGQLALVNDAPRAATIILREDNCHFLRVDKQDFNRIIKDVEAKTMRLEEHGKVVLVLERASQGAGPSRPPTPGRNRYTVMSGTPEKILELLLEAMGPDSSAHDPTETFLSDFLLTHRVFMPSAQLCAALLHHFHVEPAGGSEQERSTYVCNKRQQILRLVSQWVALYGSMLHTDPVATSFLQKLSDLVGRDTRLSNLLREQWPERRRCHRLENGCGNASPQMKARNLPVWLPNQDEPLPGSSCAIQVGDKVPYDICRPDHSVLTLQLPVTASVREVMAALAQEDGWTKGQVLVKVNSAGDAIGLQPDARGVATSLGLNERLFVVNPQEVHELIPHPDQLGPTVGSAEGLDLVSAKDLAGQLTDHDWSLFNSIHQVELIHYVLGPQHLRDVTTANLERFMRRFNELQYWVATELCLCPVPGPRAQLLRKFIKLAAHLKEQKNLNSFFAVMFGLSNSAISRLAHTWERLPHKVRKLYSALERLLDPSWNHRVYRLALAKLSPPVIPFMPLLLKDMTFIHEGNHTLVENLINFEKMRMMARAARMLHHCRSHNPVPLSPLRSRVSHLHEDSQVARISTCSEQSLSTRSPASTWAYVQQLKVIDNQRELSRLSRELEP

On to `CCc1cccc2c3c([nH]c12)C(CC)(CC(=O)O)OCC3` (stereo unspecified), for which the Potency result in [1], in assay [2], in [4], in assay [5] and in assay [6] was “inactive” throughout. Moreover, in assay [3], the Potency is 18.2 µM (active).

Turning to `NC(CO)C(=O)NNCc1ccc(O)c(O)c1O` (stereo unspecified), the Potency result in assay [1], in [2] and in [4] was “inactive” each time. In addition, in assay [5], the Potency was 26.3 µM (active).

For `O=C1Cc2cc(CCN3CCN(c4nsc5ccccc45)CC3)c(Cl)cc2N1`, the Potency entry in [1] was “inactive”. Further, the Potency in assay [7] is 9.77 µM (active); in assay [4] it was 3.55 µM (active); in assay [5], 15 µM (active); in [6], 20.5 µM (active).

As to `COc1cc2nc(N3CCN(C(=O)c4ccco4)CC3)nc(N)c2cc1OC`, the Potency result in [1], in [7] and in assay [3] was “inactive” throughout. Besides, the Potency in assay [5] and in assay [6] was 13 µM (active) throughout.

For `CNCCCC12CCC(c3ccccc31)c1ccccc12`, the Potency entry in assay [1] and in assay [4] was “inactive” each time. The Potency in [2] was 12.6 µM (active); in [5], 21.1 µM (active) and 20.9 µM (active); in [6] it was 18.8 µM (active) and 20.9 µM (active).

Consider `Cc1cnc(C(=O)NCCc2ccc(S(=O)(=O)NC(=O)NC3CCCCC3)cc2)cn1`, for which the Potency entry in assay [2] and in assay [4] was “inactive” each time.

With `CC(C(=O)O)c1cccc(C(=O)c2ccccc2)c1` (stereo unspecified), the Potency result in [2] and in assay [4] was “inactive” throughout. Besides, the Potency in assay [3] is 19.5 µM (active).

Consider `OCCN1CCN(CCCN2c3ccccc3Sc3ccc(C(F)(F)F)cc32)CC1`, for which the Potency entry in assay [1], in [4], in assay [8] and in assay [9] was “inactive” each time. Besides, the Potency in [5] is 18.8 µM (active); in assay [6], 18.8 µM (active); in [10], 44.1 µM (active); in assay [12], 0.0306 µM (active). In addition, the activity is -1.96% in [11] and -64.7% in assay [13].

`O=C(c1ccc(F)cc1)C1CCN(CCn2c(=O)[nH]c3ccccc3c2=O)CC1`: the Potency result in assay [1], in [2], in [4], in assay [5] and in [6] was “inactive” throughout.

For the compound `CN1CCN(CCCN2c3ccccc3Sc3ccc(Cl)cc32)CC1`, the Potency entry in [1], in [3], in assay [4] and in [8] was “inactive” throughout. For the same compound, the Potency in assay [7] is 0.155 µM (active); in [10] it was 35 µM (active).

Regarding `CN(C)c1nc(N(C)C)nc(N(C)C)n1`, the Potency result in assay [1], in assay [2], in [4], in assay [5] and in assay [6] was “inactive” each time.

In the case of `COc1ccc2c(c1)c(CC(=O)O)c(C)n2C(=O)c1ccc(Cl)cc1`, the Potency entry in assay [1], in assay [7], in [4], in assay [5] and in [6] was “inactive” throughout. Besides, the Potency in assay [3] was 11 µM (active).

Consider `NCCc1cnc[nH]1`, for which the Potency entry in assay [1], in assay [2], in assay [4], in [5] and in assay [6] was “inactive” in each case.

As to `O=C1c2c(O)ccc(O)c2C(=O)c2c(NCCNCCO)ccc(NCCNCCO)c21`, the Potency entry in [1], in [2] and in assay [4] was “inactive” in each case. Besides, the Potency in [5] is 0.186 µM (active); in assay [6], 0.132 µM (active).

As to `COc1cc2nc(N3CCN(C(=O)C4COc5ccccc5O4)CC3)nc(N)c2cc1OC` (stereo unspecified), the Potency entry in assay [1], in assay [7] and in assay [3] was “inactive” in each case. Besides, the Potency in assay [4] was 25.1 µM (active).

Regarding `Cn1ccc2cc3c(cc21)CCN3C(=O)Nc1cccnc1`, the Potency result in [1], in [7], in assay [3], in [4], in [5] and in assay [6] was “inactive” in each case. The activity in assay [11] is -1.14%; in assay [13], -11.7%. For the same compound, the activity change, negative = inhibition in [12] was -1.78%.

On to `COc1nc(C)nc(Cl)c1NC1=NCCN1`, for which the Potency result in assay [2], in assay [7], in assay [3], in [4], in assay [5] and in [6] was “inactive” throughout.

(Values after PubChem BioAssay (NCATS).)
